Reference: the supplement of paper PMC3656093
± gives the standard deviation of the averaged measurements. Over roughly 1,900 compounds, “CD40L-induced NF-kB luciferase activity, plate-corrected, relative to DMSO (0) and IKK inhibitor VII (-100) controls” has its median near 0.032; the lowest 2% begin near -26. The sample holds the lowest values, similar compounds and a random draw of the others, so the mix is not that of the screen.

The compounds below were run on BL2-NFkB-Luc (assay: CD40L-induced NF-kB luciferase activity, plate-corrected, relative to DMSO (0) and IKK inhibitor VII (-100) controls (% normalized activity); higher = more NF-kB reporter activity (less inhibition)). Details: 9.4 µM; stimulus: tCD40L 64 ng/ml; 4.5 h.
Procedure: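 BL2 B cells with a stable NF-kB response-element luciferase reporter (BL2-NFkB-Luc), 384-well. Cells were pre-incubated with compound at 9.4 uM for 1 h at 37 C, then stimulated with 64 ng/ml trimerized CD40L for 4.5 h; luciferase was read with Steady-Glo. Signal was normalised per plate in Genedata (median DMSO neutral control = 0, median IKK inhibitor VII at 50 uM = -100) with Assay Median plate-pattern correction; duplicate plates.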

Structure (SMILES) | CD40L-induced NF-kB luciferase activity
CCOc1ccccc1C(=O)NCCC(=O)O | -1.43 ± 3.9
Cc1ccc2c(c1)C(O)(c1c(C)[nH]c3ccccc13)C(=O)N2 (stereo not given) | 3.92 ± 8.9
COc1ccc(CN(CCC(c2ccc(F)cc2)C2CCOC(C)(C)C2)C(=O)c2ccco2)cc1 (stereo not given) | -4.2 ± 3.9
CC(/C=C1\SC(=O)N(CCCC(=O)O)C1=O)=C\c1ccccc1 | -84.08 ± 0.44
COc1ccc2[nH]c(=O)c3c(c2c1)OC(C)(C)C=C3 | -32.8 ± 0.38
Nc1c(C(=O)c2ccccc2)oc2ccccc12 | 17.3 ± 8.5
O=C1OC(c2ccccc2)=C/C1=C/c1cccs1 | 30.9 ± 2.3
O=C1C=CC(=O)C(C2=C3C(=O)N(CCc4ccccc4)CC(=O)N3CCC2)=C1 | -42.7 ± 2.4
O=C(CC1(O)C(=O)Nc2ccccc21)c1ccccc1O (stereo not given) | 1.73 ± 4.3
COc1ccc(/C=C/C(=O)Nc2ccccc2C(=O)O)cc1OC | -57.1 ± 1.6
CC(C)OC(=O)c1ccc(NC(=O)c2cncc(Br)c2)cc1 | 4.22 ± 5
O=C1c2ccccc2C2(c3ccccc3)NCCN12 (stereo not given) | 1.37 ± 7
CCC(C)NCCOCCOc1ccc(Cl)c2ccccc12 (stereo not given) | -3.83 ± 0.8
O=C(/C=C/c1ccco1)N1CCN(c2ccccc2)CC1 | 6.71 ± 0.18
CC1(C)Cc2ccccc2-c2nc(-c3ccccc3)oc(=O)c21 | 2.15 ± 0.84
COC(=O)CCC(=O)CN | -0.0616 ± 1.1
OCC1(CCOc2ccccc2)CCN(CCCn2cccn2)CC1 | -3.68 ± 2.7
COc1cc(C=NCC2OCCc3ccccc32)cc(OC)c1 (stereo not given) | -1.7 ± 1.9
CC(=O)[C@H]1CC[C@H]2[C@@H]3CCC4=CC(=O)CC[C@]4(C)[C@H]3[C@H](O)C[C@]12C | -10.6 ± 14
c1ccc2c(c1)CCOC2CNCCCN1CCCCC1 (stereo not given) | -0.411 ± 1.1
CCC(=O)O[C@]1(C(=O)CCl)[C@@H](C)C[C@H]2[C@@H]3CCC4=CC(=O)C=C[C@]4(C)[C@@]3(F)[C@@H](O)C[C@@]21C | -21.44 ± 0.014
Cn1nc(-c2ccccn2)nc2c(=O)n(C)c(=O)nc1-2 | -19.1 ± 0.82
CCOCC(=O)Nc1nc2ccccc2s1 | 50.7 ± 10
COc1ccc(C2C3=C(OC(C)=O)c4ccccc4C3=Nc3c2c(=O)n(C)c(=O)n3C)cc1 (stereo not given) | 6.21 ± 0.2

Structure (SMILES) | CD40L-induced NF-kB luciferase activity
COCCn1c(/C=C/c2ccccc2)nc2ccccc21 | 38.4 ± 2.4
CC[C@]1(O)C[C@@H]2CN(CCc3c([nH]c4ccccc34)[C@@](C(=O)OC)(c3cc4c(cc3OC)N(C)[C@H]3[C@@](O)(C(=O)OC)[C@H](OC(C)=O)[C@]5(CC)C=CCN6CC[C@]43[C@@H]65)C2)C1 | -54.7 ± 1.7
COc1ccc(O)c(C(=O)/C=C/c2cc3ccccc3o2)c1 | 83.3 ± 3.2
CCc1cc2c(=O)c(-c3ccc(F)cc3)c(C)oc2cc1OCC(=O)O | 1.94 ± 0.96
COc1cc2c(cc1OC)C1(CCCCC1)CN(C)C2 | -4.22 ± 0.72
O=c1ccn([C@@H]2O[C@H](CO)[C@@H](O)[C@H]2O)c(=O)[nH]1 | -6.55 ± 1.5
Cc1ccccc1-c1coc2cc(O)ccc2c1=O | 4.65 ± 2.2
CCCCC(=O)O[C@]1(C(=O)CO)CC[C@H]2[C@@H]3CCC4=CC(=O)CC[C@]4(C)[C@H]3[C@@H](O)C[C@@]21C | -43.1 ± 20
COc1ccc2oc(C)c(C(N)=O)c2c1 | 5.21 ± 2.3
CC(=O)[C@@]1(O)CC[C@H]2[C@@H]3C[C@H](C)C4=CC(=O)CC[C@]4(C)[C@H]3CC[C@@]21C | -15.7 ± 2.4
COc1ccc(NC(=O)Nc2ccc(C(C)C)cc2)cc1 | 13.4 ± 0.33
O=C1[C@@H]2[C@H](Cc3ccc(O)cc3)N[C@]3(C(=O)Nc4ccccc43)[C@@H]2C(=O)N1c1ccc(F)cc1 | -2.13 ± 3.5
Cc1cnc(N)c2c(=O)oc3ccccc3c12 | 41.69 ± 0.28
COc1cc2c(cc1OC)C(=S)NC(C)(C)C2 | -9.01 ± 2.9
O=C(CCCN1C(=O)/C(=C\c2cccc(Br)c2)SC1=S)Nc1cccnc1 | -2.47 ± 4.1
O=C(CC1SC(=O)NC1=O)Nc1ccc(Cl)cc1 (stereo not given) | 2.93 ± 5.1
CCOc1ccc2[nH]c3c(=O)n(CCc4ccc(OC)cc4)cnc3c2c1 | -2.8 ± 3.9
COc1ccc(S(N)(=O)=O)cc1C(N)=O | -2.45 ± 4.3
Cc1ccc(OCc2nc(-c3cccnc3)no2)cc1C | 34.5 ± 7.5
O=S(=O)(NCCCCCNS(=O)(=O)c1ccccc1)c1ccccc1 | -7.09 ± 9.8
CC1/C(=C\c2ccc(Cl)cc2)C(=O)C2CC1C2(C)C (stereo not given) | 3.76 ± 2.7
OC(COCc1ccccc1)CN1CCN(Cc2ccc3c(c2)OCO3)CC1 (stereo not given) | -0.97 ± 0.41
COc1ccc(-c2cc(=Nc3ccc(C)cc3)c3ccccc3o2)cc1 | 2.07 ± 3
C[C@@H]1C[C@H]2[C@@H]3CCC4=CC(=O)C=C[C@]4(C)[C@@]3(F)[C@@H](O)C[C@]2(C)[C@@]1(O)C(=O)COP(=O)(O)O | -2.27 ± 0.67

Structure (SMILES) | CD40L-induced NF-kB luciferase activity
Cc1ccccc1C(=O)Oc1ccc(Sc2ccc(O)cc2)cc1 | 2.2 ± 3.6
CC(=O)OCC(=O)[C@@]1(O)CC[C@H]2[C@@H]3CCC4=CC(=O)C=C[C@]4(C)[C@H]3[C@@H](O)C[C@@]21C | -43.8 ± 2.2
CCCCC[C@H](O)/C=C/[C@@H]1[C@@H](C/C=C\CCCC(=O)O)[C@@H](O)C[C@H]1O | -2.36 ± 2.1
N/C(=N\OC(=O)c1cccc(Br)c1)c1ccncc1 | 2.67 ± 0.79
COc1ccc(/C=C\C(=O)c2c(O)ccc3c(C)cc(=O)oc23)cc1OC | -14 ± 3.3
CCCCC[C@H](O)/C=C/[C@@H]1[C@@H](C/C=C\CCCC(=O)OC)[C@@H](O)C[C@H]1O | -2.47 ± 3.2
C/C=C/c1ccc(OCCCCN2CC(C)CC(C)C2)c(OC)c1 (stereo not given) | 1.73 ± 0.88
Cn1nc(-c2ccc(Cl)cc2)nc2c(=O)n(C)c(=O)nc1-2 | -95.22 ± 0.55
Fc1ccc(-c2cc(-c3ccccc3)nc(-n3cccn3)n2)cc1 | -4.51 ± 1.4
CC1CNCCN1S(=O)(=O)c1cccc2cnccc12 (stereo not given) | -26.1 ± 6.3
COC(=O)C1=C(C)N(C)C(=S)NC1c1ccc(Cl)cc1 (stereo not given) | -1.51 ± 7.8
COc1ccc2c(c1)[nH]c1c(=O)n(Cc3ccccn3)cnc12 | -0.0285 ± 6.5
O=C(Nc1ccc(C(=O)NC2CCCCC2)cc1)c1cccnc1 | 0.625 ± 0.58
O=C(CCCN1C(=O)/C(=C\c2cccs2)SC1=S)Nc1ccccn1 | -2.54 ± 1.1
O=C1CCCCCN1Cc1ccccc1 | 3.92 ± 5.3
CC(C(=O)O)c1ccc(-c2ccccc2)c(F)c1 (stereo not given) | 2.04 ± 0.53
Cc1cccc(N2CCN(C(=S)c3ccccc3)CC2)c1 | 6.51 ± 2.4
CCCC(=O)O[C@]1(C(=O)CCl)[C@@H](C)C[C@H]2[C@@H]3CCC4=CC(=O)C=C[C@]4(C)[C@@]3(F)C(=O)C[C@@]21C | -27.9 ± 3.7
CCn1c(=N)c(C(=O)NC)cc2c(=O)n3cccc(C)c3nc21 | 0.825 ± 8.5
CCNC(=O)c1c(N)sc2c1CCCCC2 | 2.16 ± 2.4
C=CCN1C(=O)c2oc3ccccc3c(=O)c2C1c1ccc(O)c(OC)c1 (stereo not given) | -0.791 ± 0.32
Cc1ccc(C(=O)NCCNC(=O)c2ccccc2)cc1 | -2.5 ± 3.9
